Bioassay records from PubChem BioAssay.
Sampled rows, rich in hits. Any-hit rate of the full collection: about 1.5%.
PABP polyA inh: PABP poly(A) RNA binding inhibitors, primary screen, biochemical, fluorescence polarization, uHTS | AID 2014, 2009 | 290,000 compounds, 1% hits | calls only at 35 µM;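 further: calls also rest on retests at 20 µM and on dose response follow-up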
PABP1 MLLE inh: inhibitors of PABP1 MLLE–PAM2 peptide binding, primary screen, biochemical, fluorescence polarization, FITC-PAM2, GST-MLLE | inhibition, % at 20 µM | 360,000 compounds, 0.36% hits | AID 588489, 2011; in the data active means inhibition above about 35%, passing the limit was not always enough;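 further: plate controls were DMSO wells with GST-MLLE for no effect and wells lacking GST-MLLE protein for full effect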
eIF4H FP inh: human eIF4H binding inhibitors, primary screen, translation initiation inhibitor project, biochemical, uHTS, fluorescence polarization | Eukaryotic translation initiation factor 4H (Homo sapiens), Q15056 | eIF4H fluorescence polarization binding assay | inhibition, % at 35 µM | 290,000 compounds, 0.94% hits;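 further: calls also rest on retests at 20 µM and on dose response follow-up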
eIF4E 4G PPI: eIF4E–eIF4G protein interaction inhibitors, primary screen, biochemical, uHTS, TR-FRET, eIF4GI fragment; Eukaryotic translation initiation factor 4E (Mus musculus) + Eukaryotic translation …; TR-FRET eIF4E-eIF4GI(517-606) binding, 2 h; inhibition, % at 21.7 µM; 220,000 compounds, 0.37% hits; AID 782, 2007;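 active means inhibition above about 30%, limit read from the data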;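 further: 0% = full FRET control wells and 100% = background wells lacking eIF4GI fragment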
The depositor's hits bear a star; i = inactive; ? = inconclusive; . = no result shown; + = active, no number; [ ] = dose if it differs, or a comment. Unless noted, how the calls were made is not given here.

SMILES	PABP polyA inh	PABP1 MLLE inh	eIF4H FP inh	eIF4E 4G PPI
CCOC(=O)c1sc(=S)n(C)c1NC(=O)c1ccc(OC)cc1	i	31	-9	7
CCOC(=O)CC(NS(=O)(=O)c1ccc(OC)c(OC)c1)c1cccc([N+](=O)[O-])c1 (configuration not stated)	i	-8	7	2
CCN(CC)S(=O)(=O)c1ccc(C(=O)NCc2ccc3c(c2)cc(C)n3C)cc1	i	46*	20	-5
CCOc1ccc(N/C=C/C(=O)c2ccc(OC)cc2)c([N+](=O)[O-])c1	i	49*	13	-1
CCc1nc2ccc(C(=O)N(C)CCCN(C)C)cn2c1N(C)Cc1cc2ccccc2s1	.	6	.	.
O=C(Cn1cc(C(=S)N2CCOCC2)c2ccccc21)N1CCOCC1	i	13	-14	0
C[C@H](CO)N1C[C@H](C)[C@@H](CN(C)C(=O)Nc2ccc(F)cc2)OCc2cnnn2CCCC1=O	.	19	.	.
CN1NC(c2ccccc2)NN(C)C1=O	.	4	.	.
COC(=O)c1cc(-c2ccccc2)sc1NC(=O)CN1C(=O)c2ccccc2C1=O	i	36*	-8	1
CCOc1ccccc1CNc1ccc(O)cc1	+	4	51	3
CSc1nnc(-c2ccco2)c(-c2ccco2)n1	+	26	97*	23
COc1cccc(CN2CCC2(C)C(=O)NCCc2ccccn2)c1OC (configuration not stated)	.	1	.	.
CCOC(=O)c1sc2nc3c(SCC(=O)O)cc(C(=O)c4cc(F)ccc4O)cn3c(=O)c2c1C	i	-19	12	22
COc1cccc(CNC(=O)COC(=O)c2ccc(-c3ccc(O)cc3)cc2)c1	.	6	.	.
Cc1c(C=O)c2ccccn2c1C(=O)c1cccs1	+	32	94*	1
c1ccc(CN2CCC3CC2c2cc(N4CCOCC4)ccc23)cc1 (configuration not stated)	.	2	.	.
O=C(O)c1cc(C(=O)O)cc(-c2ccc(/C=c3/sc4nc5ccccc5n4c3=O)o2)c1	i	.	56*	3
C=CCNC(=S)NS(=O)(=O)c1cccs1	i	44*	-4	1
CCOc1ccc(N2CC(C(=O)Nc3ccc(OC)c(S(=O)(=O)N4CCCCC4)c3)CC2=O)cc1 (configuration not stated)	+	-22	3	5
COc1ccc(NC(=O)c2ccccc2)c([N+](=O)[O-])c1	+	8	?	0
N#CC1=C(N)N=C(SCc2cccc3ccccc23)C(C(N)=O)C12CCCCC2 (configuration not stated)	i	40*	-8	0
COc1ccc(C(N)c2csc(Nc3ccc(C(F)(F)F)cn3)n2)cc1 (configuration not stated)	.	-4	.	.
COc1ccccc1-c1csc(C(O)c2ccc(F)cc2)n1 (configuration not stated)	.	2	.	.
COc1ccc(C2=NN(CCC(=O)NC3CCCCC3C)C(=O)CC2)cc1 (configuration not stated)	.	2	.	.
COc1ccc(C(C)(C)C)cc1NC(=S)NCCN1CCOCC1	+	5	-2	-2
SMILES	PABP polyA inh	PABP1 MLLE inh	eIF4H FP inh	eIF4E 4G PPI
CCN(CC)c1ncnc2c1ncn2[C@H]1CN(Cc2ccc(F)cc2)C[C@@H](CO)O1	.	-10	.	.
NS(=O)(=O)c1ccc(CCNC(=O)C(=O)c2cn(CC(=O)N3CCCC3)c3ccccc23)cc1	i	5	-4	.
O=C1Nc2ccccc2C1=NN1CCCCCC1	.	-2	.	.
N#Cc1cc2c(=O)n3ccccc3nc2n(Cc2ccco2)c1=NC(=O)c1ccco1	i	41*	?	9
O=C(Nc1ccc2nc(-c3ccco3)c(-c3ccco3)nc2c1)NC1CC1	i	18	99	41*[fluorescence artefact?]
O=C(OCC(=O)c1c[nH]c2ccccc12)c1ccc(OC(F)F)cc1	.	-2	.	.
CCCCC(=O)NCc1ccc2c(c1)cc(C)n2C	i	14	72	1
CCOC(=O)C1CCN(C(=S)Nc2ccc(C)cc2)CC1	i	-74	-3	1
CN(CCC#N)C(=O)COC(=O)c1c2c(nc3ccccc13)/C(=C/c1ccco1)CC2	i	-5	95*	7
N#CC1=C(N)N(c2ccccc2)C(=O)C1	+	-1	32	-5
Cc1nc(S/C(=C/c2ccc(-c3cc(Cl)ccc3C)o2)C(=O)O)n[nH]1	+	-12	60	-1
O=C(c1ccc([N+](=O)[O-])cc1)N(Cc1ccccc1)c1ccccn1	i	6	6	3
O=C(O)c1ccc(N2C(=O)c3cccc4c(C(=O)O)ccc(c34)C2=O)cc1	+	-17	96*	9
Cc1cccc(-n2nnnc2SCC(=O)c2cc(C)n(CC3CCCO3)c2C)c1 (configuration not stated)	+	-98	53*	-22
COc1ccc(CN2CC(=O)N3[C@H]4c5ccccc5OC[C@@H]4[C@H](c4ccccc4)[C@]3(C)C2=O)cc1	.	43*	.	.
COc1ccc(OC)c(NC(=O)C(C#N)=Cc2ccco2)c1	.	-17	.	.
Cc1ccc2nc(/C(C#N)=C\c3ccc(Oc4ccc(C(F)(F)F)cc4[N+](=O)[O-])cc3)[nH]c2c1	+	-9	76*	8
O=C(Cn1cc(C(=O)COc2ccccc2)c2ccccc21)NCc1ccco1	i	-41	36*	2
CC1(Cc2ccccc2OC(F)(F)F)C(=O)Nc2c(Cl)ccc(Cl)c21 (configuration not stated)	.	2	.	.
Cn1nc(C(C)(C)C)cc1C(=O)N1CCCCC1c1cc(C(=O)NCc2ccccc2)no1 (configuration not stated)	.	-9	.	.
COC(=O)CSc1nnc(-c2cccc(NC(=O)c3ccc(C)cc3)c2)n1C	i	-30	1	72*
COc1cc(C(=O)N/N=C/c2ccc(OC(=O)c3ccccc3)c(OC)c2)ccc1O	i	-1	4	.
COc1ccc2nc3n(c(=O)c2c1)-c1ncccc1C(=O)NC3C (configuration not stated)	.	-6	.	.
CN1CC=C2C(C#N)=C(N)C(C#N)(C#N)C(c3cccc(Cl)c3Cl)C2C1 (configuration not stated)	i	55	122*	6
CCOC(=O)CC1=C(C(=O)OCC)C(c2ccc(C)o2)C(C#N)=C(N)O1 (configuration not stated)	+	50*	92*	-1
COc1ccc(-c2ccc(CN3C(C(C)C)C(=O)N(Cc4cn(CC5CCCCC5)nn4)CCS3(=O)=O)cc2)cc1OC (configuration not stated)	.	-7	.	.
Cc1ccc2nc(-c3ccc(C#N)cc3)c(Cc3ccccc3C(F)(F)F)n2c1	.	0	.	.
